The record followed here is PubChem BioAssay (NCATS).

Active and inactive are the calls of the source.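 Rule for the calls: active = compounds whose dose series gives a full or clear partial fitted curve of increased nuclear translocation; inconclusive = weak partial curve or effect only at the top dose; inactive = no dose-dependent translocation response.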 A value given as a limit tells only on which side of the number the result lay.
Potency is the fitted concentration of half-maximal effect.

Glucocorticoid receptor (Homo sapiens), sequence (P04150 whole entry, looked up): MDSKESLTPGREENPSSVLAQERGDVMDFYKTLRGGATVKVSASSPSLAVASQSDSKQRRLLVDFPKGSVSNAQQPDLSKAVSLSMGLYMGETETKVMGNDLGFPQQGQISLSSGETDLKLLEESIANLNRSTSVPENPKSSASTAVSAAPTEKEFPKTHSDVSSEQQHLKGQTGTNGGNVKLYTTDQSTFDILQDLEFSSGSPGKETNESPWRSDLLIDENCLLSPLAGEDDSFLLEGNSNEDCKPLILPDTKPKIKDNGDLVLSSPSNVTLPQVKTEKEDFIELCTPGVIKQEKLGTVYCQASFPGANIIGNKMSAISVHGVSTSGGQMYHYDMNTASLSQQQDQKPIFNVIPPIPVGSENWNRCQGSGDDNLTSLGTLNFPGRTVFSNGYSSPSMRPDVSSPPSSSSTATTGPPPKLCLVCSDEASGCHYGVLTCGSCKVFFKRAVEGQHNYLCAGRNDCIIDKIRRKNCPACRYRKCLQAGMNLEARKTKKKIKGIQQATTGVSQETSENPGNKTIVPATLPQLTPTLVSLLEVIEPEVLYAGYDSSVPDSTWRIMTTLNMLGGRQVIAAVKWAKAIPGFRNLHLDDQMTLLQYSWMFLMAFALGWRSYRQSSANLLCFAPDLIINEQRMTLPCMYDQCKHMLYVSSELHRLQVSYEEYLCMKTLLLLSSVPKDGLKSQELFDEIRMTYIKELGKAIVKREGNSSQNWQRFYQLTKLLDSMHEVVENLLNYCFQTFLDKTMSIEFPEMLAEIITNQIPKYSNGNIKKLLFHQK

The target in the assay is Glucocorticoid receptor (Homo sapiens) (UniProt P04150). Put plainly: GR-GFP Redistribution (AID 450). The conditions noted are these: U2OS GR-GFP nuclear translocation, laser cytometry, 2 h. The text has this:
NIH Molecular Libraries Screening Centers Network [MLSCN]
NIH Chemical Genomics Center [NCGC]
The glucocorticoid receptor (GR) Redistribution assay (BioImage) enables the visualization of GR cytoplasmic to nuclear translocation by the use of a GR-GFP fusion. GR is normally cytosolic, however ligands such as dexamethasone, cause nuclear translocation where the protein binds to response elements and interacts with various co-factors to modulate transcription. Because both functional agonists and antagonists can induce nuclear translocation, this assay can detect ligands regardless of their effects on gene expression. GR-GFP expressing U20S cells were used here. Dexamethasone was the positive control for translocation and data normalization. Detection of nuclear translocation was performed in 1536-well plates using the Acumen laser scanning plate cytometer (TTP LabTech). Validation of this assay and a detailed protocol have been described.
NCGC Assay Protocol Summary:
GR-GFP U2OS cells were maintained in DMEM with Glutamax and high glucose, 1% v/v penicillin-streptomycin, and 0.5 mg/mL Geneticin. For cell culture, 10% […] fetal bovine serum (FBS) was used (Invitrogen #26140-079). For cell plating 10% dextran, charcoal-stripped FBS (Hyclone SH30068.03) was used. U2OS cells were trypsin treated, suspended in medium, and passed through a 40 um basket filter. The cells were seeded at 600 cells/5 uL/well into clear-bottom black sided 1536-well plates and incubated for approximately 20 hrs, 37degC, 5%, CO2 in a tissue culture incubator. Twenty-three nL of compound was delivered by pin tool and the plates were incubated as above for 2 hrs. The compounds were tested as a 7-point titration ranging from 46 uM to 0.6 nM. The cells were fixed using the Kalypsys Washer/Dispenser station. The fixing protocol involved aspiration of the cell media, addition of 6 uL/well of PBS, aspiration of PBS, addition of 5uL/well of 100% methanol, aspiration of methanol, and addition of 3 uL/well PBS with 1.5 uM propidium iodide (PI). The plates were read by the Acumen Explorer using a 1 x 8 um scan of the whole well area. PI fluorescence triggered the collection of PI and GFP signals. A nuclei population was defined by a 10 to 100 um width and depth filter that eliminated small and large fluorescent particles. Two subpopulations of nuclei were then defined by peak intensity of GFP fluorescence to obtain translocated and untranslocated objects. The number of translocated objects was used for data normalization.
Keywords: NIH Roadmap, MLSCN, MLI, MLSMR, sOGT, qHTS, NCGC
On to `NC(=O)c1ncn([C@H]2O[C@@H](CO)[C@@H](O)[C@@H]2O)n1`, for which the Potency is > 20.6 µM (inactive).
The figure for `CN[C@@H]1[C@H](O[C@H]2[C@@H](O[C@@H]3[C@@H](O)[C@@H](O)[C@@H](N=C(N)N)[C@@H](O)[C@@H]3N=C(N)N)O[C@@H](C)[C@]2(O)CO)O[C@H](CO)[C@@H](O)[C@@H]1O` is > 20.6 µM (inactive); for `C[N+]12CCC(CC1)[C@@H](OC(=O)C(O)(c1ccccc1)c1ccccc1)C2` it is > 20.6 µM (inactive); for `C[C@@H]1C(=O)O[C@@H]2C[C@]34[C@H]5C[C@@H](C(C)(C)C)[C@@]36[C@@H](OC(=O)[C@@H]6O)O[C@@]4(C(=O)O5)[C@@]12O` it is > 20.6 µM (inactive).
Then `OC[C@@H](O)CN1CCN(c2ccccc2)CC1`, with > 20.6 µM (inactive); and `CC(=O)N[C@H](CS)C(=O)O`, with > 46 µM (inactive); and `NCC[C@H](O)C(=O)N[C@H]1C[C@@H](N)[C@@H](O[C@H]2O[C@@H](CN)[C@@H](O)[C@@H](O)[C@@H]2O)[C@@H](O)[C@@H]1O[C@H]1O[C@@H](CO)[C@@H](O)[C@@H](N)[C@@H]1O`, with > 20.6 µM (inactive).
In the case of `CC[C@H](Cc1c(I)cc(I)c(N)c1I)C(=O)O`, the Potency was > 20.6 µM (inactive).
Then `CC(=O)N[C@@H](CC(=O)O)C(=O)O`, with > 20.6 µM (inactive).
Then `CC(=O)OCC(=O)[C@@]1(OC(C)=O)[C@H](C)C[C@H]2[C@@H]3C[C@H](F)C4=CC(=O)C=C[C@@]4(C)[C@]3(F)[C@H](O)C[C@@]21C`, with 0.00203 µM (active).
The figure for `Nc1nc(=S)c2ncn([C@H]3O[C@@H](CO)[C@@H](O)[C@@H]3O)c2[nH]1` is > 20.6 µM (inactive); for `C=C1CC23C[C@H]4[C@@H]5[C@@]6(C)C[C@H](OC(=O)c7ccccc7)[C@@H](OC(C)=O)[C@]57[C@@H]2[C@@H](OC(C)=O)[C@H]1[C@@H](O)[C@H]3[C@H]7N4C6` it is > 20.6 µM (inactive); for `NC(=O)N/N=C\c1ccc([N+](=O)[O-])o1` it is > 20.6 µM (inactive).
Consider `CN(C)CCO[C@@H](c1ccc(Cl)cc1)c1ccccn1`, for which the Potency is > 20.6 µM (inactive).
Then `C[C@@H]1O[C@H](O[C@@H]2[C@@H](Oc3cc(O)c4c(c3)O[C@H](c3ccc(O)cc3)CC4=O)O[C@@H](CO)[C@@H](O)[C@H]2O)[C@@H](O)[C@H](O)[C@@H]1O`, with > 20.6 µM (inactive); and `O=C(O)c1cc2ccccc2c(Cc2cc3ccccc3c(C(=O)O)c2O)c1O` (tested in a mixture with another compound), with > 20.6 µM (inactive).
The figure for `CC(=O)O[C@H]1C[C@@]2(C)[C@H](C[C@@H](O)[C@H]3[C@@]4(C)CC[C@@H](O)[C@@H](C)[C@H]4CC[C@@]32C)C1=C(CCC=C(C)C)C(=O)O` is > 20.6 µM (inactive); for `C[C@H]1[C@@H](O)[C@@H](C)\C=C/C=C\C=C/C=C\C=C/C=C\C=C/[C@@H](O[C@H]2O[C@@H](C)[C@@H](O)[C@@H](N)[C@@H]2O)C[C@@H]2O[C@](O)(C[C@@H](O)C[C@@H](O)[C@@H](O)CC[C@@H](O)C[C@@H](O)CC(=O)O[C@H]1C)C[C@@H](O)[C@H]2C(=O)O` (stereo in doubt) it is > 20.6 µM (inactive); for `CN1CC[C@@]23c4ccccc4N[C@H]1[C@]21CCN(C)[C@@H]3Nc2ccccc21` it is > 20.6 µM (inactive).
`COc1ccc2nccc(C(=O)O)c2c1`: the Potency is > 20.6 µM (inactive).
For `C[C@@H](Cc1cccc(C(F)(F)F)c1)NCCOC(=O)c1ccccc1`, the Potency was > 20.6 µM (inactive).
Consider `COc1cc(OC)c2c(c1Cl)O[C@@]1(C2=O)[C@H](C)CC(=O)C[C@@H]1OC`, for which the Potency was > 20.6 µM (inactive).
Then `COc1cccc(-c2nc(NCCc3c[nH]c4ccc(OC)cc34)c3ccccc3n2)c1`, with > 46 µM (inactive); and `COc1c(-c2ccccc2)oc2c(ccc3occc32)c1=O`, with > 46 µM (inactive).
Then `CC(=O)Nc1cc2ccccc2oc1=O`, with > 20.6 µM (inactive); and `O=C(Nc1ccccc1)OC[C@H](CN1CCCCC1)OC(=O)Nc1ccccc1`, with > 20.6 µM (inactive); and `CS(=O)(=O)c1ccc([C@H](O)[C@H](CO)NC(=O)C(Cl)Cl)cc1`, with > 20.6 µM (inactive).
Then `CN(C)/N=N\c1nc[nH]c1C(N)=O`, with > 20.6 µM (inactive); and `C[C@@]12CC[C@H]3[C@@H](CCC4=CC(=O)CC[C@]43C)[C@H]1CC[C@H]2C(=O)CO`, with 0.0622 µM (active); and `Cc1c(O)c(=O)n(-c2ccccc2)n1C`, with > 20.6 µM (inactive).
Take `COC(=O)C1=C(C)NC(C)=C(C(=O)OCCN(C)Cc2ccccc2)[C@H]1c1cccc([N+](=O)[O-])c1`: the Potency was > 20.6 µM (inactive).
The figure for `C[C@]12C=CC(=O)C=C1CC[C@@H]1[C@H]3C[C@@H](O)[C@](O)(C(=O)CO)[C@@]3(C)C[C@H](O)[C@]12F` is 0.108 µM (active); for `Nc1c2ccccc2nc2c(O)cccc12` it is > 20.6 µM (inactive); for `Cc1nccn1C[C@@H]1CCc2c(c3ccccc3n2C)C1=O` it is > 20.6 µM (inactive).
The figure for `NC[C@@H]1O[C@H](O[C@H]2[C@H](O)[C@@H](O[C@H]3[C@H](O)[C@H](N)C[C@H](N)[C@H]3O[C@@H]3O[C@H](CO)[C@@H](O)[C@H](O)[C@@H]3N)O[C@H]2CO)[C@@H](N)[C@H](O)[C@@H]1O` is > 20.6 µM (inactive).
Regarding `C[C@@H]1O[C@H](O[C@@H]2\C=C/C=C\C=C/C=C\C[C@H](C)OC(=O)/C=C\[C@H]3O[C@@H]3C[C@H](O)C[C@]3(O)C[C@@H](O)[C@@H](C(=O)O)[C@H](C2)O3)[C@@H](O)[C@H](N)[C@@H]1O` (stereo in doubt), the Potency was > 20.6 µM (inactive).
The figure for `CC[C@H](CC[C@H](C)[C@@H]1CC[C@@H]2[C@H]3CC=C4C[C@@H](O)CC[C@]4(C)[C@H]3CC[C@]21C)C(C)C` is > 20.6 µM (inactive).
Then `CS(=O)(=O)Nc1cccc(-c2nc(Nc3ccccc3)c3ccccc3n2)c1`, with > 46 µM (inactive); and `CS(=O)(=O)c1ccc([C@H](O)[C@H](CF)NC(=O)C(Cl)Cl)cc1`, with > 20.6 µM (inactive); and `Cc1ccnc(N)c1`, with > 46 µM (inactive).
